Compound activity deposited in PubChem by National Center for Advancing Translational Sciences (NCATS).
aSyn rescue: rescues yeast growth from alpha-synuclein toxicity. Yeast expressing alpha-synuclein, growth rescue, BacTiter-Glo, 24 h. Potency, µM (series often up to 46.1 µM), inactives show top-dose growth rescue (activation), hits mostly activators. hit rate 0.14% among 370,000. AID 652106; further: % of control where 0% means no effect; nearly all actives have a fitted effect of over 65% in size
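Rescue of yeast growth: cells expressing toxic alpha-synuclein, induced in galactose at OD600 0.02, incubated with compound 24 h at 30 C. ATP luminescence quantified growth; inhibitors of toxicity appear as activators.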
FUS suppressor: rescues growth of FUS-expressing yeast. Potency, µM (series often up to 76.6 µM), most hits filed as activators. AID 1347120. hit rate 0.24% among 390,000. S. cerevisiae FUS-expressing, growth rescue, OD600, 24 h;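 further: plate controls were DMSO vehicle for no effect and reference control for full effect; nearly all actives have a fitted effect of over 55% in size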
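FUS-expressing yeast, raffinose-pregrown, induced in 2% galactose minimal medium at OD 0.005; compounds in a dilution series, 24hr at 30C. Growth restoration read as absorbance at 600 nm. CP55940 positive control, DMSO negative.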
TDP43 rescue: rescues yeast growth from TDP-43 toxicity | TDP-43 expressing yeast growth rescue, BacTiter-Glo, 24 h | Potency, µM (doses to about 46.1 µM), for the others: at the top dose growth rescue (activation), usual class: activators | hit rate 1.8% among 410,000 | AID 652104; further: % of control where 0% means no effect; nearly all actives have a fitted effect of over 50% in size
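Yeast expressing TDP-43 (pregrown in raffinose, seeded at OD600=0.02 in galactose medium) exposed to compounds 24 hr at 30 deg C. Growth read by BacTiter-Glo luminescence; rescue of toxicity appears as increased signal.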
Abeta yeast res: restores growth of yeast expressing A-beta42 peptide; Potency, µM (highest dose often 46.1 µM), actives largely listed as activators; hit rate 0.063% among 410,000; yeast expressing A-beta42, growth rescue, OD600, 48 h; response scale: 0% DMSO, 100% iron-clioquinol control; further: nearly all actives have a fitted effect of over 55% in size
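Yeast growth medium received pinned compounds, then yeast cells expressing toxic A-beta were added; plates incubated at 30 C for 48 hr. Growth read as absorbance at 600 nm, normalized to DMSO and equimolar FeCl3 plus clioquinol controls.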
Mito fusion yeast: inhibitors of mitochondrial division or activators of mitochondrial fusion; S. cerevisiae fusion-defective mutant growth rescue, CellTiterGlo 48 h; AID 485298; hit rate 0.23% among 320,000; Potency, µM (series often up to 46.1 µM), for inactives: at the highest dose growth rescue (activation), usual class: activators; further: % of control where 0% means no effect; nearly all actives have a fitted effect of over 45% in size
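S. cerevisiae fusion-defective temperature-sensitive mutants (e.g. fzo1-1, mgm1-5) grown 48 h at 37C in YPEG (ethanol/glycerol non-fermentable) medium with 23 nl compound per well; growth rescue read as CellTiterGlo luminescence.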
* marks the source's active call; other numbers are inactive results; [ ] = remark or other dose. Rows were chosen to be rich in hits. Some 2.2% of all compounds tested hit in one or more screens of this group. The call rests on the fitted dose curve; in most records, active means well fitted curve in the direction sought with a large enough effect; inconclusive means small, poorly fitted or top-dose-only effect, or another doubt; inactive means no such curve, though single readings can be large; an effect the other way counts as inactive or inconclusive. Potency means the concentration at half of the fitted maximal effect.

`c1ccc(OCc2nnnn2-c2ccccc2)cc1` gave aSyn rescue -7%, FUS suppressor inactive, TDP43 rescue 13%, Abeta yeast res inactive and Mito fusion yeast -7%.
Screening COc1ccc(NC(=O)COC(=O)CCCN2C(=O)c3ccccc3C2=O)cc1Cl returned aSyn rescue 18%, TDP43 rescue 35µM*, Abeta yeast res inactive and Mito fusion yeast -9%.
Screening CCCNC(=O)C(Cc1cccc(C#N)c1)NC(=O)c1ccc(C#N)cc1 (stereo not given) returned aSyn rescue 4%, FUS suppressor inactive, TDP43 rescue 4%, Abeta yeast res inactive and Mito fusion yeast -5%.
`CCn1ccc2c(OCC(=O)Nc3ccccc3C)cccc2c1=O` gave FUS suppressor inactive, TDP43 rescue 13µM* and Abeta yeast res inactive.
COc1ccc(NC(=O)C2Cc3c(-c4ccc(Cl)cc4)ccnc3O2)cn1 (stereo not given) was read as aSyn rescue 14%, FUS suppressor inactive, TDP43 rescue 35µM* and Abeta yeast res inactive.
For CC(Oc1ccccc1)C(=O)NNC(=O)c1ccccn1 (stereo not given) the results were aSyn rescue 22%, TDP43 rescue inconclusive, Abeta yeast res inconclusive and Mito fusion yeast 6%.
Screening C=CCn1c(SCc2ccc3nonc3c2)nnc1-c1cccs1 returned aSyn rescue 12%, FUS suppressor inactive, TDP43 rescue 18µM*, Abeta yeast res inactive and Mito fusion yeast 2%.
Screening COc1ccc(C(=O)NCc2ccccc2)cc1Br returned aSyn rescue 8%, FUS suppressor inactive, TDP43 rescue inconclusive, Abeta yeast res inactive and Mito fusion yeast 0%.
For COc1ccc(C=C(C(=O)c2ccccc2)c2ccccc2)cc1 the results were aSyn rescue 1%, FUS suppressor inactive, TDP43 rescue 0% and Abeta yeast res inactive.
Cc1cccc(C)c1-n1ncc(C(=O)NCc2ccc3c(c2)OCO3)c1C1CCN(C(=O)OC(C)(C)C)CC1 was read as FUS suppressor inactive, TDP43 rescue -14% and Abeta yeast res inactive.
`c1ccc2nc(N3CCN(Cc4ccc5c(c4)OCO5)CC3)cnc2c1` gave aSyn rescue 2%, FUS suppressor inactive, TDP43 rescue 6%, Abeta yeast res inactive and Mito fusion yeast 1%.
`CCc1ccc(OCC(=O)Nc2ccncc2)c(Br)c1` gave aSyn rescue 1%, FUS suppressor inactive, TDP43 rescue 2%, Abeta yeast res inactive and Mito fusion yeast -6%.
`CC(C)CC1Nc2ncnc(N3CCOCC3)c2N(Cc2ccc(Br)cc2)C1=O` (stereo not given) gave aSyn rescue 1%, FUS suppressor inactive, TDP43 rescue 4%, Abeta yeast res inactive and Mito fusion yeast 8%.
Screening Fc1ccc(Cn2nnnc2C(c2ccc(Cl)cc2)N2CCSCC2)cc1 (stereo not given) returned aSyn rescue 10%, FUS suppressor inactive, TDP43 rescue 35µM*, Abeta yeast res inactive and Mito fusion yeast 20%.
`COc1ccccc1-c1nn(CCC(=O)Nc2ccc(C)cc2)c2nc(C)cc(C)c12` gave aSyn rescue inconclusive, FUS suppressor inactive, TDP43 rescue 35µM* and Abeta yeast res inactive.
For CCn1c(SCC(=O)Nc2nnc(C)s2)nnc1-c1ccco1 the results were aSyn rescue -11%, FUS suppressor inactive, TDP43 rescue -11%, Abeta yeast res inactive and Mito fusion yeast -3%.
Screening CCc1ccc(S(=O)(=O)c2nnn(-c3cccc(C)c3)c2N)cc1 returned FUS suppressor inactive, TDP43 rescue 22µM* and Abeta yeast res inactive.
`COC(=O)NC1c2ccccc2Oc2ccc(C)cc21` (stereo not given) gave aSyn rescue 3%, FUS suppressor inactive, TDP43 rescue 13µM*, Abeta yeast res inactive and Mito fusion yeast 4%.
Screening Cc1ccc(OCCSc2nnc(-c3cccs3)n2C)cc1 returned aSyn rescue 6%, FUS suppressor inactive, TDP43 rescue 13µM*, Abeta yeast res inactive and Mito fusion yeast 0%.
For Cc1ccc(NC(=S)NC(=O)C2CC2)cc1Cl the results were aSyn rescue -20%, FUS suppressor inactive, TDP43 rescue 32µM*, Abeta yeast res inconclusive and Mito fusion yeast -1%.
O=C(O)c1ccc(CN2C(=O)CSC2=S)cc1 was read as aSyn rescue 13µM*, FUS suppressor inactive, TDP43 rescue 18µM*, Abeta yeast res inactive and Mito fusion yeast -15%.
Screening Cc1c(C(=O)NCc2ccc(Cl)cc2)sc2nc3n(c(=O)c12)CCCC3 returned FUS suppressor inactive, TDP43 rescue inconclusive and Abeta yeast res inactive.
Screening COCn1c(-c2ccc(OC)cc2)nc2ccccc21 returned aSyn rescue -5%, FUS suppressor inactive, TDP43 rescue 2%, Abeta yeast res inactive and Mito fusion yeast -7%.
For O=C(CN1CCCC1)Nc1ccc(Br)cc1[N+](=O)[O-] the results were aSyn rescue 2%, FUS suppressor inactive, TDP43 rescue 0%, Abeta yeast res inactive and Mito fusion yeast 1%.
Screening C[C@@H]1CCCCO[C@H](CN(C)Cc2ccc(Cl)c(Cl)c2)[C@H](C)CN([C@@H](C)CO)C(=O)c2cc(NC(=O)Nc3ccc(F)cc3)ccc2O1 returned aSyn rescue -6%, FUS suppressor 35µM*, TDP43 rescue 0% and Abeta yeast res inactive.
`O=C(Nc1ccccn1)c1cccc(S(=O)(=O)N2CCCc3ccccc32)c1` gave aSyn rescue 9%[1.84 µM], FUS suppressor inactive, TDP43 rescue 25µM*, Abeta yeast res inactive and Mito fusion yeast 19%.
Screening Cc1nc2ccccc2c2nc3ccccc3n12 returned aSyn rescue inconclusive, FUS suppressor inactive, TDP43 rescue 13µM*, Abeta yeast res inactive and Mito fusion yeast -3%.
O=C1C=C(c2ccccc2)OC(c2ccccc2)O1 (stereo not given) was read as aSyn rescue 11%, FUS suppressor inactive, TDP43 rescue 13µM*, Abeta yeast res inactive and Mito fusion yeast 0%.
`COc1ccc(-c2nc(CSCC(=O)NCc3ccccc3Cl)c(C)o2)cc1OC` gave FUS suppressor inactive, TDP43 rescue 25µM* and Abeta yeast res inactive.
`C[C@@H]1C(c2ccccc2)=NN(c2ccc(Br)cc2)[C@H]1C(=O)N1CCOC1=O` gave aSyn rescue 20µM*, FUS suppressor inactive, TDP43 rescue inconclusive and Abeta yeast res inactive.
For N/C(=N\OC(=O)c1cnn(-c2ccccc2)c1C(F)(F)F)c1cc(C(F)(F)F)cc(C(F)(F)F)c1 the results were aSyn rescue 0%, FUS suppressor inactive, TDP43 rescue -9%, Abeta yeast res inactive and Mito fusion yeast 1%.
Screening O=C1c2ccccc2S(=O)(=O)c2cc(C(=O)N3CCN(c4ccc(Cl)cn4)CC3)ccc21 returned aSyn rescue 6%, FUS suppressor inactive, TDP43 rescue 20µM* and Abeta yeast res inactive.
